Results filed as inconclusive are left out. Values without a mark were called inactive. Calls follow the shape of the dose curve; as a rule, active = well fitted cell-killing curve with a large enough effect in the repeat runs; inconclusive = weak or mixed curves; inactive = flat fitted curve, though single readings scatter.
Assay: qHTS RealTime-Glo MT Cell Viability Assay in HepG2 cells - 16 hour (AID 1224885); also: nearly all actives have a fitted effect of over 50% in size
Conditions: RealTime-Glo luminescence; series mostly up to 76.8 µM; activity change, negative = cytotoxic: at the top concentration
Text: U.S. Tox21 Program National Center for Advancing Translational Sciences [NCATS] NIH Chemical Genomics Center [NCGC] U.S. Environmental Protection Agency [EPA] National Institutes of Environmental Health Sciences [NIEHS] National Toxicology Program [NTP] U.S. Food and Drug Administration [FDA] Tox21 Assay Overview: Measure of cell viability is critical in the cell-base assay. Analysis of cell viability is necessary for the characterization of cell responses to cytotoxic drugs and environmental stress. A RealTime-Glo MT Cell Viability Assay to monitor cell viability in real time of continues cell culture during 40 hours of compound treatment was used to screen Tox21 10K library compounds in HepG2 cells. The RealTime-Glo MT Cell Viability Assay is a nonlytic, homogeneous, bioluminescent method to measure cell viability in real time using a simple, plate-based method. The assay involves adding NanoLuc luciferase and a cell-permeant prosubstrate to cells in culture. Viable cells reduce the proprietary prosubstrate to generate a substrate for NanoLuc luciferase. This substrate diffuses from cells into the surrounding culture medium, where it is rapidly used by the NanoLuc Enzyme to produce a luminescent signal. The signal correlates with the number of viable cells, making the assay well suited for cytotoxicity studies.
Tox21 Assay Protocol Summary: The mixture of HepG2 cell suspension and reagents were dispensed at 600cells/6 ul/well in 1536-well tissue culture treated black solid bottom plates using a Multidrop dispenser. After the assay plates were incubated at a 37 C/5% CO2 incubator for 5 hours, 23 nL of compounds dissolved in DMSO, positive and negative controls was transferred to the assay plate by a pintool work station. The plates were incubated at 37 C for 40 hours. The luminescence intensity were measured at 0h, 8h, 16h, 24h, 32h and 40h time points using ViewLux plate reader during compound treatment.
% is scaled to controls: 0 for no effect and ±100 for the full control effect.

Structure (SMILES)	activity change, negative = cytotoxic
CCCCOC(=O)[C@@H](C)Oc1ccc(Oc2ccc(C#N)cc2F)cc1	-17.6%
O=c1oc2ccccc2c(O)c1C1CCCc2ccccc21 (stereo not given)	3.6%
CC1(C)CON(Cc2ccccc2Cl)C1=O	0.121%
CCS(=O)(=O)CCSP(=O)(OC)OC	1.67%
COC(=O)c1ccccc1S(=O)(=O)NC(=O)N(C)c1nc(C)nc(OC)n1	1.19%
CCCCc1c(C)nc(NCC)[nH]c1=O	-4.66%
O=C(O)c1cccc(Cl)c1	1.09%
CN/C(=N\[N+](=O)[O-])NCC1CCOC1 (stereo not given)	-0.91%
ClCCCN1CCN(c2cccc(Cl)c2)CC1	-3.35% [at 35.3 µM]
CCOP(=O)(N=C1SCCS1)OCC	1.13%
COc1ccc2c(c1OC)CN1CCc3cc4c(cc3C1C2)OCO4 (stereo not given)	-9.43% [at 35.3 µM]
CCCSC(=O)Cl	2.63%
O=C(Cc1ccccc1)OCc1ccccc1	-0.484%
CCOP(=S)(OCC)Oc1ncn(-c2ccccc2)n1	-16.8%
O=[N+]([O-])c1ccc(CBr)cc1	4.23%
COP(=S)(OC)Oc1c(Cl)cc(C)cc1Cl	-9.7%
Nc1c(Br)cc([N+](=O)[O-])cc1[N+](=O)[O-]	-10.4%
CCCCOP(=O)(O)OCCCC	-1.52%
CCCSP(=S)(OCC)Oc1ccc(Cl)cc1Cl (stereo not given)	-13%
CC(=O)CC(c1ccc(Cl)cc1)c1c(O)c2ccccc2oc1=O (stereo not given)	0.888%

Structure (SMILES)	activity change, negative = cytotoxic
CCNc1nc(NC(C)C)nc(OC)n1	3.36%
C[C@]12CC[C@H]3[C@@H](CC=C4C[C@@H](O)CC[C@@]43C)[C@@H]1CC[C@@H]2O	0.227% [at 35.3 µM]
CNC(=O)Oc1ccc(N(C)C)c(C)c1	2%
C[C@]12CC[C@H]3[C@@H](CCC4=CC(=O)CC[C@@]43C)[C@@H]1CC[C@@H]2C(=O)O	1.08% [at 35.3 µM]
CC(=O)Nc1cc([As](=O)(O)O)ccc1O	-5.52% [at 35.3 µM]
CC1CCC(=O)O1 (stereo not given)	1.89%
CC1=C(C(=O)Nc2ccccc2)S(=O)(=O)CCO1	-14.2%
CC1CN1P(=O)(N1CC1C)N1CC1C (stereo not given)	0.336%
O=C(CCCN1CCC(n2c(=O)[nH]c3ccccc32)CC1)c1ccc(F)cc1	-10.6% [at 35.3 µM]
CCC/C(=N\OCC)C1=C(O)CC(CC(C)SCC)CC1=O (stereo not given)	0.623%
Cc1cnc[nH]1	0.1%
COC(=O)c1c(C(F)F)nc(C(F)(F)F)c(C2=NCCS2)c1CC(C)C	-13.2%
CC(C)NCC(O)c1ccc(N)c(C#N)c1 (stereo not given)	0.954% [at 35.3 µM]
CC(C)CC(N(C)C)C1(c2ccc(Cl)cc2)CCC1 (stereo not given)	-5.77% [at 35.3 µM]
CNNC	0.368%
CNC(=O)Oc1cccc(C(C)C)c1	1.78%
ClC(Br)Br	0.449%
CC(C)(C)C(=O)C(Oc1ccc(Cl)cc1)n1cncn1 (stereo not given)	-3.77%
CN1CCC(O)(c2ccc(F)cc2)C(C(=O)c2ccc(F)cc2)C1 (stereo not given)	-18.5% [at 35.3 µM]
N#Cc1ccncc1	0.829%
